This passage reports Potency and activity change, negative = growth inhibition results from PubChem BioAssay AID686979 (National Center for Advancing Translational Sciences (NCATS), 2013).

Where “and” joins values, the source holds several entries; their conditions need not be identical. Equal values may be shown once. Out of some 420,000 compounds screened, about 50,000 (12%) were called active. A call without a number means that no potency is given here. Another 26% or so got no clear call; they are omitted. Calls come from the whole dose curve; as a rule, active = well fitted inhibition curve with a large enough effect; inconclusive = small, poorly fitted or top-dose-only effect; inactive = flat fitted curve, though single readings scatter. Many of the other results were omitted from the sample, so actives are more common in it than they were. Some structures have more than one record in an assay (separate samples or runs), and their calls can disagree.
Potency is the fitted concentration of half-maximal effect.

This assay is described as follows: qHTS for Inhibitors of human tyrosyl-DNA phosphodiesterase 1 (TDP1): qHTS in cells in presence of CPT. Note: nearly all actives have a fitted effect of over 55% in size. The settings on record: chicken DT40 Tdp1-/-;hTDP1 cells + 20 nM CPT, ATP luminescence, 48 h; series mostly up to 46.2 µM. Put shortly:
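Cell growth measured by CellTiter-Glo luminescence after a minimum 48 h, 37 C compound exposure with 20 nM CPT in Tdp1-knockout DT40 cells stably expressing hTDP1, seeded 400/well; qHTS titration format.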
Consider `Cc1cc(C)cc(NC(=O)C2CCCN(S(=O)(=O)c3ccc4[nH]c(=O)ccc4c3)C2)c1` (centres undefined), for which the Potency result was “inactive”.
Still for that read-out and setting: the result for `O=C(C1=C[C@H](c2coc3ccccc3c2=O)C[C@H](OCc2ccc(CO)cc2)O1)N1CCOCC1` reads “inactive”.
For `CN(Cc1ccccc1)c1ccc(/C=C/c2ccnc3ccccc23)cc1`, the Potency is 12.6 µM (active).
Same read-out and setting: the result for `COc1ccc(NC(=O)C(CC(C)C)NC(=O)C2CCC(C)CC2)cc1` (centres undefined) reads “inactive”; that for `COc1cc(Br)cc2cc(S(=O)(=O)c3ccccc3)c(=O)oc12`, “inactive”.
Still for that read-out and setting: the result for `Cc1nnsc1C(=O)Nc1cccc(Cl)c1C` reads “inactive”.
Still for that read-out and setting: the result for `Cc1c(CCNC(=O)c2ccc(C(F)(F)F)cc2)sc2nc(-c3ccc(F)cc3)nn12` reads “inactive”; that for `COC(=O)CSc1nc2ccccc2c(=O)n1Cc1ccccc1`, “inactive”; that for `Nc1ncnc2c1ncn2[C@@H]1O[C@H](CNS(=O)(=O)c2ccc(-c3ccno3)s2)[C@@H](O)[C@H]1O`, “inactive”.
As for `COc1ccc(Cl)cc1C(=O)OCC(=O)NCc1cccs1`, the Potency entry was “inactive”.
Still for that read-out and setting: the result for `Cn1c(Nc2ccccc2)cc(=O)n(C)c1=O` reads “inactive”.
On the same count and under the same terms, the result for `CCC(=O)c1ccc(OCC(=O)OCC(=O)NC2CCCCCC2)cc1` reads “inactive”; that for `Cc1ccc(NC(=O)c2cccc(N(C)C)c2)cc1NC(=O)c1ccc(O)cc1`, “inactive and 29.9 µM (active)”.
Still for that read-out and setting: the result for `CCOc1ccc(OCC(=O)Nc2c3c(nn2C(C)(C)C)CS(=O)(=O)C3)cc1` reads “inactive”; that for `Cc1cccc(C(=O)OC(C)CN2CCCC2)c1` (centres undefined), “inactive”.
On to `COc1ccccc1NC(=O)c1oc2ccccc2c1NC(=O)C(C)C`, for which the Potency was 10.3 µM (active).
On the same count and under the same terms, the result for `O=C(CSc1nncn1-c1cccnc1)N1CCOCC1` reads “inactive”.
Still for that read-out and setting: the result for `COc1ccc(CCNC(=O)C(=O)NCC2OCCN2S(=O)(=O)c2ccc(OC)c(C)c2)cc1` (centres undefined) reads 18.4 µM (active); that for `COc1ccc(CNC(=O)COC(=O)C2=Cc3ccccc3OC2)cc1`, “inactive”.
Same read-out and setting: the result for `COc1cc(C(=O)NNC(=O)CN2C(=O)NC3(CCCC3)C2=O)cc(OC)c1OC` reads “inactive”; that for `O=C(NC1CCC(O)CC1)c1ccccc1OCc1ccc(F)cc1` (centres undefined), “inactive”; that for `CCOC(=O)c1sc(=NC(=O)c2ccc(Br)cc2)n(C)c1C`, “inactive”.
As for `CCOC(=O)Nc1ccc(S(=O)(=O)N(C)C(C)C)cc1`, the Potency result is “inactive”.
Still for that read-out and setting: the result for `CCN1C(=O)c2ccccc2Sc2ccc(NC(=O)Cc3ccc(OC)cc3)cc21` reads “inactive”; that for `Cc1ccc2occ(/C=N/NC(=O)c3ccccc3C)c(=O)c2c1`, 16.4 µM (active); that for `CCOc1ccccc1C(=O)Nc1ccc(S(=O)(=O)N2CCCCC2c2cccnc2)cc1` (centres undefined), 18.4 µM (active).
The same measure, in the same setting: the result for `CCN(CC)S(=O)(=O)c1ccc2c(c1)c(=O)c(C(=O)N1CCN(c3cccc(Cl)c3)CC1)cn2C` reads “inactive”; that for `CN(C)C1CN(Cc2cn(Cc3ccccc3)nn2)S(=O)(=O)C1` (centres undefined), “inactive”.
Same read-out and setting: the result for `COc1ccc(-c2onc3ccc(C(C)=O)cc23)cc1` reads “inactive”; that for `Cc1cc(C(=O)N/N=C\C(Br)=C\c2ccccc2)c(C)o1`, 8.2 µM (active); that for `N#Cc1cccc(NC(=O)CN2CCCCCC2)c1`, “inactive”.
Regarding `CC1CCN(c2ccc(S(=O)(=O)Nc3cc(C(=O)O)cc(C(=O)O)c3)cc2[N+](=O)[O-])CC1`, the Potency entry was “inactive”.
As to `COC(=O)c1ccc2nc(-c3ccc(Cl)cc3)c(Cc3cccc(F)c3)n2c1`, the Potency is 20.6 µM (active).
On the same count and under the same terms, the result for `NNC(=O)c1oc2nc(-c3ccccc3)cc(-c3ccco3)c2c1N` reads “inactive”; that for `COc1ccccc1C(=O)NC(CCSC)C(=O)NNC(=O)c1csc(N2CCOCC2)n1` (centres undefined), “inactive”.
On the same count and under the same terms, the result for `N=C1C(c2nc3ccccc3s2)=C(O)CN1NC(=O)c1ccc([N+](=O)[O-])cc1` reads 20.6 µM (active); that for `Cc1[nH]c2ccc(C(=O)N3CCN(C)CC3)cc2c1C`, “inactive”; that for `Cc1cc(/C=N/n2cnnc2)c(C)n1-c1cccc(C(=O)O)c1`, “inactive”.
For `COc1ccc(NC(=O)COC(=O)Cn2c(C)nc3ccccc32)cc1OC`, the Potency entry is “inactive”.
Same read-out and setting: the result for `Cc1ccc(S(=O)(=O)N(CC(O)CN2CCCCC2)c2cccc([N+](=O)[O-])c2)cc1` (centres undefined) reads “inactive”.
The same measure, in the same setting: the result for `Cc1ccccc1NC(=O)CCOc1ccccc1` reads “inactive”; that for `CC(C)(C)C1CCc2c(sc3nc(SCC(N)=O)nc(N)c23)C1` (centres undefined), 16.4 µM (active); that for `Cc1ccc(NS(=O)(=O)c2ccc3c(c2)NC(=O)CO3)cc1`, “inactive”.
Still for that read-out and setting: the result for `CCOc1ccc(NC(=O)c2cn(C3CCCCC3)c(=O)c3c2c2ccccc2n3C)cc1` reads “inactive”; that for `Cn1c(=O)c2c(ncn2CCc2ccccc2)n(C)c1=O`, “inactive”; that for `Cc1ccc(C(O)P(=O)(OC(C)C)c2ccc(N(C)C)cc2)cc1` (centres undefined), “inactive”.
Turning to `C=CCn1c(CCNC(=O)c2cccs2)n[nH]c1=S`, the Potency result is “inactive”.
On the same count and under the same terms, the result for `COc1cc2c(cc1OC)CN(C(=O)c1cc(=O)c3ccccc3o1)CC2` reads 4.11 µM (active); that for `Cc1ccc(S(=O)(=O)NCC(=O)NNC(=O)c2ccc(Br)cc2)cc1C`, “inactive”; that for `Cn1c(=NC(=O)c2ccc3c(c2)OCCO3)sc2cc(S(C)(=O)=O)ccc21`, “inactive”.
On the same count and under the same terms, the result for `N#CC1=C(N)OC2=C(C(=O)CCC2)C1C1CC=CCC1` (centres undefined) reads “inactive”; that for `COc1cc(C2NC(=O)NC(c3ccccc3)=C2C(C)=O)c(Br)cc1OCC(N)=O` (centres undefined), “inactive”; that for `COCCn1c(-c2ccc(OC)c(OC)c2)nc2ccccc21`, “inactive”.
On the same count and under the same terms, the result for `CCc1ccc(CNC(=O)C2CCN(c3nnc(C)c4c(C)n(-c5ccc(C)cc5)nc34)CC2)cc1` reads 5.17 µM (active) and 16.4 µM (active).
As for `CCOC(=O)N1CCN(Cc2ccc3c(c2)CN(C(=O)c2cccc(-n4cccn4)c2)CCO3)CC1`, the activity change, negative = growth inhibition was -11.3% [at 9.04 µM] (inactive).
With `Cc1cc(O)c(C(c2ccccc2)N2CCN(c3ccccc3F)CC2)c(=O)n1Cc1ccco1` (centres undefined), the Potency entry is “inactive”.
On the same count and under the same terms, the result for `C=C(C)COc1ccc(-c2n[nH]c(C)c2-c2ccccc2)c(O)c1` reads 14.6 µM (active); that for `Cc1ccc(CNC(=O)CC(NC(=O)c2ccccc2)c2ccccc2)cc1` (centres undefined), “inactive”.
On the same count and under the same terms, the result for `COC(=O)c1cc(=O)n(-c2c(Cl)cc(C(F)(F)F)cc2Cl)[nH]1` reads “inactive”; that for `COC(=O)c1cccc(NC(=O)CSc2nc(C)cc(=O)[nH]2)c1`, “inactive”; that for `COc1cc(NC(=O)c2ccc(-c3csc(C)n3)cc2)c(OC)cc1Cl`, “inactive”.
For `O=S(=O)(Nc1ccc(-n2cnnn2)cc1)c1ccc(Cl)cc1`, the Potency entry is “inactive”.
The same measure, in the same setting: the result for `Cc1ccc(C(=O)Nc2nc3ccc(Cl)cc3s2)o1` reads “inactive”; that for `CCN(CC)Cc1c(C(=O)N/N=C/c2cccc(OCc3ccc(F)cc3)c2)nnn1-c1nonc1N`, “inactive”.
